# Measurements as given in the supplement of paper PMC12339681.
# Counter-ions that a name gives are not always drawn.
# Test system: PBMC-derived induced microglia-like cells (piMGLC)
# Test: synaptosome phagocytic index relative to DMSO control (fraction of DMSO); higher = more phagocytosis
# Details: concentration: 10 uM (2 uM for compounds listed in Table S2); pretreatment time: 24 h; assay time: 3 h
row,Compound,synaptosome phagocytic index
1,Cc1nc2n(c(=O)c1CCN1CCC(c3noc4cc(F)ccc34)CC1)CCCC2O (configuration not stated) [Paliperidone],0.852
2,CC1OC2(CS1)CN1CCC2CC1 (configuration not stated) [Cevimeline_(hydrochloride_hemihydrate)],0.63
3,COc1cc(/C=C/C(=O)NCCn2c(C)cc3ccccc32)cc(OC)c1OC,0.832
4,CNCCCN1c2ccccc2CCc2ccccc21 [Desipramine_hydrochloride],1.13
5,Nc1cccc2c1CN(C1CCC(=O)NC1=O)C2=O (configuration not stated) [Lenalidomide],1.11
6,O=c1[nH]c2cc(Cl)ccc2c(O)c1-c1cccc(Oc2ccccc2)c1,1.18
7,Nc1nc(NC2CC2)c2ncn([C@H]3C=C[C@@H](CO)C3)c2n1 [Abacavir_(sulfate)],1.1
8,CNS(=O)(=O)CCc1ccc2[nH]cc(C3CCN(C)CC3)c2c1 [Naratriptan_(hydrochloride)],1.3
9,Cc1nc2n(c(=O)c1CCN1CCC(c3noc4cc(F)ccc34)CC1)CCCC2 [Risperidone],0.887
10,COc1cc(C(=O)Nc2cc(OC(F)(F)F)ccc2-n2cncn2)ccc1OCC1CC1,0.921
11,CCOc1nc2cccc(C(=O)O)c2n1Cc1ccc(-c2ccccc2-c2nnn[nH]2)cc1 [Candesartan],1.1
12,CO[C@H]1C[C@@H]2CC[C@@H](C)[C@@](O)(O2)C(=O)C(=O)N2CCCC[C@H]2C(=O)O[C@H]([C@H](C)C[C@@H]2CC[C@@H](OCCO)[C@H](OC)C2)CC(=O)[C@H](C)/C=C(\C)[C@@H](O)[C@@H](OC)C(=O)[C@H](C)C[C@H](C)/C=C/C=C/C=C/1C [Everolimus],0.223
13,CCNc1nc(Nc2cc(F)c(C(=O)N3CCOCC3)cc2OC)ncc1C(F)(F)F [GNE-7915_(tosylate)],0.359
14,CN(C)CCC=C1c2ccccc2C=Cc2ccccc21 [Cyclobenzaprine_(hydrochloride)],0.59
15,CC(=O)[C@H]1CC[C@H]2[C@@H]3CCC4=CC(=O)CC[C@]4(C)[C@H]3CC[C@]12C [Progesterone],0.761
16,C[C@H](C(=O)O)c1cccc(C(=O)c2ccccc2)c1 [S-(+)-Ketoprofen],0.724
17,CCN(CC)C(=O)C1(c2ccccc2)CC1CN (configuration not stated) [Milnacipran_(hydrochloride)],1.35
18,C=C[C@H]1CN2CC[C@H]1C[C@@H]2[C@@H](O)c1ccnc2ccc(OC)cc12 [Quinidine],0.962
19,Nc1nc(=O)n([C@@H]2CS[C@H](CO)O2)cc1F [Emtricitabine],0.777

row,Compound,synaptosome phagocytic index
1,CCCN(CCC)S(=O)(=O)c1ccc(C(=O)O)cc1 [Probenecid],0.701
2,NCC(=O)CCC(=O)O [5-Aminolevulinic_acid_(hydrochloride)],0.444
3,CC(C)(O/N=C(\C(=O)N[C@@H]1C(=O)N2C(C(=O)[O-])=C(C[n+]3ccccc3)CS[C@H]12)c1csc(N)n1)C(=O)O [Ceftazidime],1.05
4,COc1cc2c(N3CCN(C(=O)Nc4ccc(OC(C)C)cc4)CC3)ncnc2cc1OCCCN1CCCCC1 [Tandutinib_(hydrochloride)],0.778
5,C[C@H](N=C(NC#N)Nc1cccc2ncccc12)c1ccccc1,0.994
6,CC(=O)OCC[N+](C)(C)C [Acetylcholine_(chloride)],0.587
7,Cn1cc(-c2c[nH]c3ncnc(N4CCOCC4)c23)cc1C#N,1.32
8,C=CC(N)CCC(=O)O (configuration not stated) [Vigabatrin],0.918
9,O=c1n(CCCN2CCN(c3cccc(Cl)c3)CC2)nc2ccccn12 [Trazodone_(hydrochloride)],1.39
10,CC(CN(C)C)CN1c2ccccc2CCc2ccccc21 (configuration not stated) [Trimipramine_(maleate)],0.449
11,N#Cc1cccc(C(=O)Nc2cc(-c3ccccc3)nn2-c2ccccc2)c1,0.299
12,CNCCC(Oc1ccc(C(F)(F)F)cc1)c1ccccc1 (configuration not stated) [Fluoxetine_(hydrochloride)],0.69
13,O=C(O)Cc1ccccc1Nc1c(Cl)cccc1Cl [Diclofenac_(Sodium)],0.856
14,N[C@H](C(=O)O)[C@@H]1CC(Cl)=NO1 [Acivicin],0.68
15,CC(C)[C@H]1C(=O)N[C@@H](CCCNC(=N)N)C(=O)NCC(=O)N[C@@H](CC(=O)O)C(=O)N[C@H](Cc2ccccc2)C(=O)N1C [Cilengitide],1.09
16,Nc1cc(C(F)(F)F)c(-c2nc(N3CCOCC3)nc(N3CCOCC3)n2)cn1 [Bimiralisib],0.518
17,C#CCNS(=O)(=O)c1ccc(CCN(Cc2cc(Cl)ccc2OCCC)C(=O)Cc2ccsc2)cc1,0.54
18,CC/C(=C(/CC)c1ccc(O)cc1)c1ccc(O)cc1 [Diethylstilbestrol],0.638
